Data on 53 compounds can be found in ChEMBL document CHEMBL3988442, “University of Dundee, Small-Polar-MMV Screening Library” (2021).

Molecules are shown by their SMILES. About 13,000 (27%) of roughly 48,000 compounds showed an effect of 50% or more. The list shows a part of the results.

The assay has as its system Wolbachia pipientis. The assay is described as follows: Anti-Wolbachia Cell-Based Screen. Further details: scale not given: in the data most compounds retested in dose-response had high values. It counts as functional. Conditions: 5 µM.
In the case of `Cc1ccc(-c2ccc(C(=O)NCCC(=O)N(C)C)c(F)c2)cc1`, the “Percent Effect” value was -15.57%. For the compound `NC(=O)C1CCN(c2nc3nccc(-c4ccccc4)c3c(=O)[nH]2)CC1`, the “Percent Effect” value is -1.836%.

As for `O=C(c1cccs1)N1C[C@H]2CC[C@@]3(N=C(c4ccccc4)NC3=O)[C@H]2C1`, the “Percent Effect” value turned out to be 7.494%.

Consider `CNC(=O)c1nc2c(s1)CCN(C(=O)c1ccc(OC)cc1)CC2`, for which the “Percent Effect” value is reported as -5.332%. Next, `O=C(O)c1cncc(Cc2cccc(F)c2)c1`: 136.9%. Next, `O=C1CCC2(CCCN(C(=O)c3ccoc3)C2)CN1CCc1c[nH]cn1` (stereo not drawn): 2.528%. The value for `Cc1nc(N(C)C)nc(N(C)CCc2ccncc2)c1C` was 13.66%. On to `COc1cccc(F)c1C(C)NC(=O)NCc1cc(C(C)C)no1` (stereo not drawn), for which the “Percent Effect” value is recorded as -6.055%. Next, `CNC(=O)Cc1noc(-c2cc3c(s2)CCC(C)(C)C3)n1`: -4.639%. The value for `COCCC(=O)N[C@H]1CN(c2nc(C)c3c(n2)CCCC3)C[C@@H]1C1CC1` was 40.93%; that for `CC(=O)N1CCN(c2cc(C3CN(C)CCO3)nc(C)n2)CC1` (stereo not drawn) was -11.29%. With `Cc1cnn(CC2CCCCN2C(=O)Cc2c(C)noc2Cl)c1` (stereo not drawn), the “Percent Effect” value is on record as 116.9%. As to `COCCNC(=O)NCC(C)c1ccccc1OC` (stereo not drawn), the “Percent Effect” value is recorded as -10.13%.

Take `COCCn1ccc2cc(NC(=O)N(C)C(C)CSC)ccc21` (stereo not drawn): the “Percent Effect” value was 13.09%. The value for `CC(C)c1cc(C(=O)NCC2(C(N)=O)CCOCC2)nn1C(C)(C)C` was -12.39%. The value for `CN1CC(=O)N(c2ccccc2)CC12CCN(C(=O)c1ccnnc1)C2.O=C(O)C(F)(F)F` (stereo not drawn) was 94.6%; that for `CCc1nccn1C1CCCN(C(=O)c2ccc(C(=O)NC)nc2)C1` (stereo not drawn) was -5.671%.

Turning to `c1ccc(-c2nnn3c2COC(CNCC2CC2)C3)cc1` (stereo not drawn), the “Percent Effect” value was -10.69%.

Regarding `COc1cc2c(cc1CNC(=O)C(C)n1ccnc1C(C)C)OCCO2` (stereo not drawn), the “Percent Effect” value is listed as -1.746%.

As to `CC(C)c1nc(C2CCCN2CC(=O)N2CCNC2=O)no1` (stereo not drawn), the “Percent Effect” value is reported as 0.9306%. Next, `O=c1ccc2c(n1CCN1CCCC1)CCN(c1ncccn1)CC2`: 103.5%; `O=C(NCC1CCOCC1)[C@@H]1CC[C@@H]2[C@@H](CCN2Cc2ccncc2)O1.O=C(O)C(F)(F)F.O=C(O)C(F)(F)F`: 108.2%; `Cc1cc(=O)n(CC(=O)Nc2ccc(Cl)cc2)nc1C`: -24.72%. Next, `COCC(=O)N1CCC2(CC1)CN(c1ncccn1)CCO2`: -1.945%. Next, `O=C(CCn1cncn1)NCC1CCCC1`: 2.005%.

With `Cc1nn(C)cc1C(=O)N1CCCC(n2nnc3cc(F)ccc32)C1` (stereo not drawn), the “Percent Effect” value was 70.61%.

Take `CCOC(=O)[C@]12CCCN(Cc3cccs3)C[C@H]1CN(CCOC)C2.O=C(O)C(F)(F)F.O=C(O)C(F)(F)F`: the “Percent Effect” value was 131.5%. The value for `O=C(NC1CC1)[C@@]12CCO[C@@H]1CCN(Cc1ccc3c(c1)OCO3)C2.O=C(O)C(F)(F)F` was 117%.

For the compound `Cc1nc(CNCC2CCCN2c2cccnn2)no1` (stereo not drawn), the “Percent Effect” value is 8.82%. Consider `COc1ccc2cc(CN(C)C(C)c3nc(C4CC4)no3)ccc2c1` (stereo not drawn), for which the “Percent Effect” value is 6.729%. Take `CC(C)CC(C)N(C)C(=O)CCn1cccn1` (stereo not drawn): the “Percent Effect” value was 9.677%. Take `O=C(C1CNCCN1C(=O)CCc1cccnc1)N1CCOCC1` (stereo not drawn): the “Percent Effect” value is given as 99.11%. For `Cc1cc(N2CCC3(CCC(=O)N(CCO)C3)CC2)nc(N(C)C)n1`, the “Percent Effect” value is reported as 21.48%.

Regarding `O=C(COc1cccc(Br)c1)N1CCN(c2nccs2)CC1`, the “Percent Effect” value turned out to be 20.8%. Next, `CCn1cnnc1CN(C)C(=O)c1cc(COc2cccc(F)c2)[nH]n1`: -21.78%; `O=C(O)C(F)(F)F.O=C(O)C(F)(F)F.O=C(O)C(F)(F)F.c1cc(CN2C[C@@H]3OCCN(CCN4CCCC4)[C@@H]3C2)co1`: -5.454%; `Cc1nccn1CCN(C)c1nc(-c2ccc(Cl)cc2)nc2c1CNC2`: -50.51%.

As for `CCc1csc(CNc2cc(C)nc(-c3cccnc3)n2)n1`, the “Percent Effect” value was 113.3%. In the case of `CC(=O)NCC(=O)NCC1(O)CCN(c2cnccn2)C1` (stereo not drawn), the “Percent Effect” value was 78.54%.

With `CN(C)C(=O)c1cc2c(s1)CCN(C(=O)CCCN1CCCCC1)C2`, the “Percent Effect” value is reported as -52.48%. Next, `COc1cc(C2CC(=O)NCc3nc4sccn4c32)cc(OC)c1O` (stereo not drawn): -15.83%; `CSCC(=O)N1C[C@@H](C)[C@](O)(C(C)C)C1`: 100.1%. Next, `NC(=O)c1ccc(CN2CCCC(O)C2)cc1` (stereo not drawn): 1.38%; `COc1nc2c(cc1C(=O)NCCCc1nnc(N)s1)CCC2`: 10.88%; `CC(Oc1ccccc1C#N)C(=O)NC1CC1` (stereo not drawn): 12.68%. Next, `Cc1cnn(CC2CCCN2Cc2cc(=O)n3cccc(C)c3n2)c1` (stereo not drawn): 6.367%. Turning to `CS(=O)(=O)N1CCC(C(=O)Nc2nnc(C(F)(F)F)[nH]2)CC1`, the “Percent Effect” value is on record as 11.43%.

Regarding `CN(C)c1nc(N2CCCC2)nc2c1CCN(C(=O)c1ccoc1)CC2`, the “Percent Effect” value is -4.722%.

With `O=C1CCCN1Cc1ncn2c1CN(C(=O)NC1CCCC1)CCC2`, the “Percent Effect” value is on record as 86.82%. Next, `CCc1ccc2c(c1)C(CCNC(=O)CCc1ccsc1)C(=O)N2` (stereo not drawn): 24.64%. Next, `CC(=O)c1cc(C(=O)NC2(c3ccccc3)CCC2)n(C)c1`: -2.692%.

As for `Cc1nc(C)n(CC2CCCN(Cc3ccccc3C#N)C2)n1` (stereo not drawn), the “Percent Effect” value was 99.33%.

With `O=C(O)c1nnn(Cc2ccc(F)cc2)c1-c1cccnc1`, the “Percent Effect” value is listed as 3.102%.
